According to the supplement of paper PMC6555819:

tested on: PPARg:RXRa DBDmut IVT, anti-RXR (DBD mutation: RXRa K156A/R161A, NR concentration 270 nM, RXRa partner concentration 90 nM); experiment: PBM binding z-score (relative to random genomic background probes); higher = stronger binding; sequences stand for … in GC…GCGATTGACAGCGTAGAATGAAGG
Method in brief: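 The probes on custom Agilent 4×180K protein-binding microarrays were double-stranded, with 34-nt variable regions bearing direct-repeat seeds, single-nucleotide variants, half-site ablations and random human genomic background sequences. Incubation lasted 1 h with ligand-free nuclear receptor dimers in PBS pH 7.4, 2% milk, 0.02% Triton X-100, 1 mM DTT, 0.2 mg/mL BSA and 0.4 mg/ml salmon testes DNA. Antibodies against each partner (one per run) detected bound dimers, and fluorescence scans were regression-normalized. Binding z-scores take the random background probes as reference.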

| Sequence | PBM binding z-score |
| --- | --- |
| CCGACTGGGCCAAAGGTTACCATACTCAGTACGA | 3.77 |
| AGTAAAAGTTCATCTAGGTAACGTAAGATATGCT | 0.423 |
| CCTTACGGGTCACTGACAGGTTATATCATTTGGA | 3.09 |
| GCGACTGGGGCATCAGCAGCTTACCATAACTTAA | 4.14 |
| GCTGCTAGGTCAACTAATGGTCAGCTAAAGCTCG | 4.24 |
| CCTACTGGGCCACGAAGGGTCATTGATTCAGTGA | 4.42 |
| ACAGACAGGTGATGAAGGTAACTAAGGCTATCAT | -0.224 |
| TCTTGTAGATCAAGCAGGTTGAGAAAGCCTGAGT | 1.7 |
| TCTATTAGTTGATTAGGGCGACCGAAACAGCGGA | 2.11 |
| CTACCAAGGTGAGCAAGGTCGTTGATTACTATTC | 1.33 |
| ATCGAAAGGTCGTGAGGTGGGTATACAGAAAGGC | -0.234 |
| CTCGAAAGGTCGCTTGAGGTGAGTATACGGATAA | 0.887 |
| CCTTACGGGTCAAGGCTATAGCACGGGTGGTACG | 1.68 |
| AGAATGAGGTTATTAAGATTAGGGAATTGCGGTC | 2.99 |
| TCTCGGAGGACTCGAAAGGTCAGAGCTCGACATC | 1.26 |
| ATCTCTAGGTATAGTTCAGTGAAAGATCGATAGA | 0.435 |
| CATACTAGGTCACGAAAGGTCAAAGTCGAATGAC | 7.83 |
| CCTACTGGGCCCAAGGTCATTGATTCCAATGCTC | -0.0484 |
| GGAACGATGGCAAGTTGATAGCAGAGTTTGATGG | 0.0538 |
| TCTTGTAGATCATAGGTTAAGAAAGCCGAAGCCT | 1.8 |

| Sequence | PBM binding z-score |
| --- | --- |
| CGTCCAAGGTCAAAGGCCAGTGAAGAGATGACGG | 3.42 |
| TCATATAGGTAAACAAGTGAAAGTCCGTAAGTTA | 3.94 |
| CCTTACGGGTCACTGACAGGTTATAACATTTGGA | 3.56 |
| ATATGTACGTTATCGGGTCATTCAGTTTGCGCAT | 1.03 |
| CCTTCTGGGCCAAGGTCATTGATCAGTCAAAGCA | 3.79 |
| TCTATTCGTTGAAGGGCAACCGACGAGTCCGTTT | 2 |
| CATAGTTGGTCAGGAGGTCACACACCGGATATGA | 1.15 |
| CGTCCAAGGTCAGCAGGTCAGTGATAGCGACGTG | 3.28 |
| AACTCTAGGTAACAAGTTCAGTGAAAGAGAGGAC | 3.33 |
| CCTACTGGGCCATTCAGAGTTCATTGATCATATG | 4.56 |
| CCTACTGGTCCAAAAAGGTCATTGATGCCGATAA | 0.397 |
| AGAATGAGGTTAACATCAGGGAAACAGAATACAT | 3.52 |
| CCTACTGGGCCAAAGGTCATTAATTCCAATGCTC | 5.16 |
| TAGCCTGGGTCAGATCGGGCCAGTATACGCTATA | -0.428 |
| ACAGACAGGTGATGGAGGTAACTCAGGCTATCAT | 0.108 |
| AGAATGAGGTTATTACGATCAGGGAATTGCGGTC | 3.27 |
| TCCTGTAGATCAATAGAGGTTAAGAAAGTGCGCT | 1.98 |
| ACAGACAGGTGATGAGGGTAACTCAGGCTATCAT | -0.0163 |
| GCTGCTAGGACAACTGATGGTCAGCTAAAGCTCG | 0.688 |
| ACTAGCAGGCCAAGTTTGGGTCACTCGAACAAAG | 1.03 |
